Compounds with a hit are over-represented: about 7.3% of the library has one in this group of screens.
NPC1 prom act – activators of NPC1 promoter | Potency, µM (highest dose often 9.22 µM), for inactives: at the highest dose activation, usual class: activators | hit rate 2.4% among 320,000 | Huh7 NPC1 promoter luciferase reporter, 24 h; also: % of control where 0% means no effect; nearly all actives have a fitted effect of over 60% in size
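NPC1 promoter–luciferase Huh7 cells; 24 h compound; luminescence.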
uPA surface inh – blocks generation of uPA at the cell surface. cell surface uPA generation assay, qHTS. Potency, µM (series often up to 38.3 µM), without a hit: top-dose activity change, negative = inhibition, most hits filed as inhibitors. hit rate 0.31% among 330,000. AID 540303; active = well fitted inhibition curve with a large enough effect; inconclusive = small, poorly fitted or top-dose-only effect; inactive = no such curve, though single readings can be large or run the other way; tested in mouse RAW 264.7 cells; also: % is scaled to controls: 0 for no effect and ±100 for the full control effect; nearly all actives have a fitted effect of over 55% in size
Rab9 prom act – activates the Rab9 promoter. Huh7 Rab9 promoter-luciferase reporter, luminescence, 24 h. Potency, µM (highest dose often 9.22 µM), inactives show top-dose activation, negative = inhibition, most hits filed as activators. hit rate 2.8% among 320,000; also: % of control where 0% means no effect; nearly all actives have a fitted effect of over 60% in size
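Promoter activation is measured as luciferase luminescence in Huh7 cells stably transfected with a Rab9 promoter–luciferase construct, following 24 h compound exposure at 37 °C and 10 min reagent incubation at ambient temperature.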
SMN2 splice up – SMN2 splice variant enhancement; HEK293 SMN2-luciferase splicing reporter, luminescence, 30-36 h; Potency, µM (series often up to 46.1 µM), for inactives: top-dose activity change, positive = activation, most hits filed as activators; hit rate 2.8% among 210,000; also: % of control where 0% means no effect; nearly all actives have a fitted effect of over 55% in size
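qHTS luciferase splicing reporter: luminescence rises when SMN2 exon 7 is included in transfected HEK293 cells. Compound exposure lasted 30-36 h at 37C, with 4.5 mM final sodium butyrate as control, followed by a ONE-Glo read.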
ELG1 genotox – genotoxicity induction in ELG1-luciferase HEK293T cells; AID 504466; HEK293T ELG1-luciferase reporter, luminescence, 16 h; Potency, µM (top dose mostly 46 µM), without a hit: at the top dose activity change, positive = activation, most hits filed as activators; hit rate 1.3% among 330,000; also: % of control where 0% means no effect; nearly all actives have a fitted effect of over 60% in size
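Step 1: seed 2,000 HEK293T ELG1-luciferase cells per well. Step 2: add compound or DMSO, incubate 16 hr at 37 °C. Step 3: ONE-Glo, 30 min at room temperature, read luminescence.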
FLuc modulator – counter-screen for miR-21 project: firefly luciferase inhibitors or activators; hit rate 6.9% among 360,000; P08659; Potency, µM (top dose mostly 57.5 µM), for the others: at the highest dose activity change, negative = inhibition, most hits filed as inhibitors; purified FLuc, Km substrates, luminescence inhibition;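 also: plate controls were vehicle for no effect and reference inhibitor for full effect; nearly all actives have a fitted effect of over 55% in size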
Target sequence (P08659 whole entry, looked up): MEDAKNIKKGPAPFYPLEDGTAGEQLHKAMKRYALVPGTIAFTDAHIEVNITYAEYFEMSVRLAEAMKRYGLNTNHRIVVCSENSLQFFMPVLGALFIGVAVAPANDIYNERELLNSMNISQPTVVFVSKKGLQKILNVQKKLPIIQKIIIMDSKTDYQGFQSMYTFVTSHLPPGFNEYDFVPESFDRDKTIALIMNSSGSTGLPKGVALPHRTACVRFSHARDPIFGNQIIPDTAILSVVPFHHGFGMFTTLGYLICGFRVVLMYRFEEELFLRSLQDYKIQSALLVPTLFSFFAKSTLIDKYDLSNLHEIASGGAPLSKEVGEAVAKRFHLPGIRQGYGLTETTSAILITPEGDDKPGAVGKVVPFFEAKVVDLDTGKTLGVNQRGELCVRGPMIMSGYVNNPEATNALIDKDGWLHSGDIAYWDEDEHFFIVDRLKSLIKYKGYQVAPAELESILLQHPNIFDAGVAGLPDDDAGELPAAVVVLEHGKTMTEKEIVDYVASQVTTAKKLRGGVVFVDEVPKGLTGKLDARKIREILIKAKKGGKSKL
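Purified P. pyralis luciferase (10nM final) with 10uM D-luciferin and 10uM ATP (Km levels) in 50mM Tris acetate pH 7.5, 10mM Mg acetate, 0.01% Tween-20, 0.05% BSA; qHTS 6-point titration, ~60 µM downward; luminescence read.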
Starred values were filed as active, the others as inactive; ? = inconclusive; · = no result given; [ ] = another dose, or the depositor's remark. Unless noted, calls follow the shape of the dose curve; as a rule, active = well fitted curve in the direction sought with a large enough effect; inconclusive = small, poorly fitted or top-dose-only effect, or another doubt; inactive = no such curve, though single readings can be large; an effect the other way counts as inactive or inconclusive. Potency is read from the fitted curve at half-maximal effect.

SMILES	NPC1 prom act	uPA surface inh	Rab9 prom act	SMN2 splice up	ELG1 genotox	FLuc modulator
O=[N+]([O-])c1cc2c(cc1/C=N/Nc1nc(Nc3ccccc3)nc(N3CCCCC3)n1)OCO2	19%	2%	25%	-5%	9%	2.1µM*
C/C(=N\NC(=O)c1cc2ccccc2cc1O)c1cc2ccccc2o1	20%	4%	11%	·	-11%	15µM*
O=C(Nc1ccccc1C(=O)O)c1ccc(NC(=O)c2ccc(Br)o2)cc1	0%	·	0%	3%	-7%	?
CC(C)C(C)(C#N)NC(=O)CSc1ncnc2sc(-c3ccccc3)cc12 (centres undefined)	0%	-10%	-2%	·	-7%	?
O=C(c1cccc(F)c1)N1CCC[C@@]2(CCN(Cc3nccs3)C2)C1	·	·	·	-12%	·	·
COc1ccccc1OCCNC(=O)c1ccc(C(C)(C)C)cc1	·	1%	·	·	·	·
O=S(=O)(NCCc1nnc2ccc(SCc3c(F)cccc3Cl)nn12)c1ccccc1	·	·	·	·	·	-13%
Oc1ccc2ccccc2c1CNc1ccccn1	1%	-19%	-2%	·	1%	?
Cc1ccc(Cn2c(CNC(=O)c3ccc(Cl)c([N+](=O)[O-])c3)nc3cccnc32)cc1	·	·	·	·	·	-10%
COC(=O)c1ccc(NC(=O)CSc2ccccc2)cc1	19%	0%	?	17%	?	27µM*
CCC(C)Nc1sc(S(=O)(=O)CC)nc1S(=O)(=O)c1ccc(C)cc1 (centres undefined)	·	·	·	1%	·	6%
CCc1cccc(CC)c1NC(=O)Cn1nnc2sc3c(c2c1=O)CCCC3	·	·	·	-3%	·	2%
COc1ccc(CN(C(=O)c2ccco2)c2ccc(Br)cc2)cc1OC	1%	4%	-5%	-21%	-2%	1%
O=C(CC(Nc1ccccc1Cl)C(=O)O)c1ccccc1 (centres undefined)	-2%	·	26%	-53%	2.9µM*	4.8µM*
Cc1cccc(NC(=S)NNC(=O)c2ccc3c(c2)OCO3)c1	?	-2%	1.8µM*	13µM*	?	4.8µM*
Cc1ccccc1N/N=C/c1c(C)nc2ccccn12	3%	7%	8%	·	-4%	12µM*
O=C(CN1C(=O)/C(=C/c2cccc(Br)c2)SC1=S)NCCCN1CCOCC1	5%	-15%	6%	·	-3%	21µM*
O=C(CS(=O)(=O)c1cccc2nsnc12)Nc1ccccc1	·	·	·	·	·	-2%
O=C(Nc1ccc(Cl)cc1)c1ccc2oc(=O)n(Cc3ccccc3)c2c1	·	·	·	·	·	5%
CCCC(NC(=O)CCc1c(C)c2cc3c4c(oc3c(C)c2oc1=O)CCCC4)C(=O)O (centres undefined)	1%	-10%	2%	·	0%	?
COc1cccc(OC)c1C(=O)Nc1nc(COc2ccccc2)cs1	3%	-1%	-1%	-18%	-8%	?
COc1ccc(C(=O)NC2=NCCS2)cc1	2.2µM*	-7%	2.8µM*	·	?	19µM*
COc1ccc(-c2cn3c(n2)sc2cc(C(=O)Nc4ccc(F)cc4Cl)ccc23)cc1	·	·	·	?	·	19µM*
CC(=O)c1ccc(NC(=S)N2CCCC(CO)C2)cc1 (centres undefined)	?	-10%	?	16µM*	?	8.5µM*
COc1cc(OC)cc(C(=O)Nc2ccc(-c3nc4cc(C(C)C)ccc4o3)cc2)c1	·	·	·	-29%	·	11µM*
SMILES	NPC1 prom act	uPA surface inh	Rab9 prom act	SMN2 splice up	ELG1 genotox	FLuc modulator
CC(C(Sc1ccccc1N)c1ccccc1)[N+](=O)[O-] (centres undefined)	-14%	11µM*	-3%	·	?	9.5µM*
COc1ccc(-c2cc(C(=O)N3CCOCC3)c3cc(C)ccc3n2)cc1	5%	-1%	0%	1%	2%	17µM*
CCOc1cc(/C=N/O)ccc1OCc1ccc(F)cc1	-2%	-4%	1%	6%	5%	?
Cc1cc(O)c(C(c2ccc(F)cc2)N2CCCCC2)c(=O)n1Cc1ccco1 (centres undefined)	·	·	·	·	·	-17%
Cc1cc(NC(=O)NCc2ccccc2)c(=O)n(Cc2ccccc2F)c1	11%	?	20%	·	14%	5.4µM*
CC(=Nc1cccc(C)c1)c1sc2ccccc2c1O	20%	-23%	?	13µM*	9.2µM*	3µM*
Fc1ccccc1CSCc1nc2ccccc2[nH]1	4µM*	-2%	2.8µM*	10µM*	?	17µM*
Nc1nc(-c2ccc3c(c2)CCO3)cs1	18%	0%	?	10µM*	19%	?
COC(=O)c1ccc2nc(NC(=O)C(C)(C)C)sc2c1	?	-10%	0.28µM*	-91%	?	0.43µM*
C/C(=N\OC(=O)c1ccccc1)c1cc(-c2ccc(Cl)cc2)no1	2.8µM*	4%	3.2µM*	?	?	-1%
O=C(NCc1cccnc1)c1ccc(-c2cc(Cl)ccc2Cl)o1	-2%	5%	-10%	·	-7%	-11%
Cc1cc(=O)[nH]c2nnc(-c3ccc(Cl)cc3)n12	2.8µM*	-17%	?	·	?	3.4µM*
CCN(CC)S(=O)(=O)c1ccc2c(c1)c(=O)c(C(=O)NCCCN(C)c1ccccc1)cn2C	-1%	0%	-5%	11µM*	-14%	3%
Cc1ccc(NC(=O)CCCc2ccccc2)nc1	?	-1%	4µM*	16µM*	?	17µM*
O=C(O)CCCc1ccc2c(c1)CCc1ccccc1-2	-1%	-10%	-1%	·	10%	4.3µM*
CC(=O)N1CC(C)Sc2ccc(S(=O)(=O)NCc3ccc(Cl)cc3)cc21 (centres undefined)	-10%	-23%	-19%	·	-4%	1%
COc1ccc(OC(=O)COc2cccc(C)c2)cc1	1%	-1%	3%	·	-2%	15µM*
CCOc1ccc(C(=O)NC2CCCCCCC2)cc1	·	-22%	·	·	·	·
COc1ccc(-c2csc(-c3ccccc3)n2)c(OC)c1	?	-6%	?	11µM*	4.6µM*	3.4µM*
COc1cc(/C=N/NC(=O)c2ccccn2)ccc1OC(=O)c1ccccc1Br	?	-3%	?	·	-5%	4.8µM*
COc1ccc(C(=O)NCC2OCCc3ccccc32)c(O)c1 (centres undefined)	28%	-2%	?	?	?	21µM*
CCc1ccc2c(COC(=O)c3n[nH]c4ccccc34)cc(=O)oc2c1	?	0%	?	?	?	5.4µM*
COc1ccc(NC2=Nc3cccc4cccc2c34)cc1OC	6%	4%	-2%	-9%	-3%	?
CCc1cc2cc(C(=O)Nc3ccccc3F)sc2s1	2.2µM*	·	1.8µM*	?	1.2µM*	0.76µM*
CCOc1ccc(S(=O)(=O)c2cn(Cc3ccc(C)cc3)c3ccc(OC)cc3c2=O)cc1	·	·	·	-13%	·	-6%
O=C1CC(c2ccccc2)Cc2[nH]c(=O)c(-c3nc(-c4cccc(Cl)c4)cs3)cc21 (centres undefined)	·	·	·	-11%	·	-1%
